USP7 block – inhibitors of human USP7 deubiquitinase; Q93009; inhibition, % at 20 µM; actives 0.3% (n = 47,000); AID 1645854; purified USP7, Ub-rhodamine cleavage fluorescence
USP17 block – blocks human USP17 ubiquitin-rhodamine cleavage; purified USP17, Ub-rhodamine cleavage fluorescence, 3 h; actives 6.5% (n = 47,000); inhibition, % at 50 µM; A8MUK1
USP8 inh – blocks human USP8 ubiquitin-rhodamine cleavage. inhibition, % at 20 µM. actives 4.2% (n = 47,000). purified USP8, Ub-rhodamine cleavage fluorescence, 30 min. P40818. AID 1645853
USP10 block – human USP10 deubiquitinase inhibition; inhibition, % at 20 µM; actives 1.1% (n = 47,000); AID 1645856; Q14694; purified USP10, Ub-rhodamine fluorescence, 60 min
Target sequence (Q14694 whole entry, looked up): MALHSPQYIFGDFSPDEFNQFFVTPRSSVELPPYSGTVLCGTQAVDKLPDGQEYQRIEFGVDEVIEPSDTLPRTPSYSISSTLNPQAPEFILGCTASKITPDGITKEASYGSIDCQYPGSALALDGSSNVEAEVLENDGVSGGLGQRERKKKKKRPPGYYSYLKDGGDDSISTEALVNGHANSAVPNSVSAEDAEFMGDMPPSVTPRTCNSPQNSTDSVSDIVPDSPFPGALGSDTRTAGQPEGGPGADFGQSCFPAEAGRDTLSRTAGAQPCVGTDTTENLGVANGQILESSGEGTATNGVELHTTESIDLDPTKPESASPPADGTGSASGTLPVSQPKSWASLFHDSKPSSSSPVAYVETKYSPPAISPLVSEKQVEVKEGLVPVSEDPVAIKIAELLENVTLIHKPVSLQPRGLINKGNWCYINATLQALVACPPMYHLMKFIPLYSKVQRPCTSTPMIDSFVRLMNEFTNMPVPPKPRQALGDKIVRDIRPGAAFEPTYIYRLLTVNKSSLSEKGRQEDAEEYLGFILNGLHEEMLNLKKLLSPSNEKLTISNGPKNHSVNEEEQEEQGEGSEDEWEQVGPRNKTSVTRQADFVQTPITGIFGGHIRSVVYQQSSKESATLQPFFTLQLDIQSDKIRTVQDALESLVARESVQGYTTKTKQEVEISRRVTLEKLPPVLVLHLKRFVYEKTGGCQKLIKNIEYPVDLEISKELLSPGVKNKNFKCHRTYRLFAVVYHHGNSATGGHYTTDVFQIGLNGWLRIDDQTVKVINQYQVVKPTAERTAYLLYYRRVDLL
USP30 inh – inhibitors of human USP30 deubiquitinase; actives 5.3% (n = 47,000); Q70CQ3; purified USP30, Ub-rhodamine cleavage fluorescence; inhibition, % at 25 µM
USP28 block – inhibitors of human USP28 deubiquitinase | AID 1645857 | actives 3% (n = 47,000) | Q96RU2 | inhibition, % at 25 µM | purified USP28, Ub-rhodamine cleavage fluorescence, 30 min
* marks the source's active call; other numbers are inactive results; nt = no result shown. Sampled rows, rich in hits. Any-hit rate of the full collection: about 13%. Rule as the data show it: active = inhibition above about 30%; inactive = the rest.

SMILES | USP7 block | USP17 block | USP8 inh | USP10 block | USP30 inh | USP28 block
COc1ccc(CNC(=O)c2ccccc2NC(=O)c2ccccc2F)cc1 | -4.1 | 10.0 | 3.3 | 2.3 | 0.9 | 0.1
COc1cc(O)c2c(=O)cc(C)oc2c1CC=C(C)C | 4.1 | 37.5* | 6.8 | 10.4 | 30.7* | 29.6
CC(=O)Nc1c(-c2ccc(C)cc2)c(C)nn1-c1ccc(C(=O)Nc2cccc(C#N)c2)cc1 | 4.7 | 49.2* | 3.7 | 22.7 | -10.0 | -5.7
CCOC(=O)N1CCN(C(=O)c2ccc(CNS(=O)(=O)c3ccc(NC(C)=O)cc3)cc2)CC1 | 4.8 | 17.4 | 21.8 | 3.3 | 22.8 | 10.0
COc1cc(OC)c2c(C)c(CC(=O)NCCc3c[nH]c4ccccc34)c(=O)oc2c1 | 1.2 | 33.3* | 6.0 | 5.2 | -1.3 | -9.5
O=C(Cc1c[nH]c2ccccc12)Nc1nc2ccccc2s1 | -50.9 | 4.8 | 7.1 | -2.3 | -7.6 | 63.5*
CCc1c(OC)cc2c(c1O)C(=O)CCC2O (centres undefined) | 6.7 | -18.6 | 4.0 | 1.6 | -0.9 | -11.7
Cc1ccc(C(=O)Nc2cc3c4c(c2)CC(=O)N4CCC3)cc1 | -3.7 | nt | 18.6 | -3.4 | -27.4 | 55.5*
COc1ccc(CNC(=O)c2ccc(S(=O)(=O)Nc3ccccc3F)cc2)cc1 | 4.7 | 24.6 | 11.5 | 7.0 | 31.0* | 10.9
O=C(CCCC(=O)c1ccccc1)Nc1ccc(O)cc1 | 2.3 | 11.8 | 34.8* | 0.1 | -8.6 | 13.0
CC(=O)N1CCc2cc(CNS(=O)(=O)c3ccccc3)ccc21 | 3.5 | 2.9 | -1.8 | 1.1 | 17.0 | 8.9
O=C(Cn1c(=O)c2ccccc2n(CC(=O)Nc2cc(Cl)cc(Cl)c2)c1=O)NCc1ccco1 | 1.5 | 29.7 | 50.4* | 34.7* | 39.5* | 17.0
Cc1cccn2c(=O)c3cc(C#N)c(=O)n(-c4cccc(C(F)(F)F)c4)c3nc12 | -22.0 | -88.4 | -2.1 | -8.1 | -386.7 | -69.0
Cc1ccsc1C1CCCCCN1S(=O)(=O)c1ccccc1F (centres undefined) | 6.1 | 9.6 | 32.5* | 6.7 | -22.2 | -4.3
O=C(Nc1ccc2cn[nH]c2c1)C1CN(C(=O)c2ccc3c(c2)OCO3)C1 | -17.6 | 2.9 | -35.1 | -2.0 | -5.4 | -0.8
Cc1ccnc(NC(=O)c2cc(-c3cccnc3)n(-c3ccccc3)n2)c1 | 0.4 | -10.3 | -14.2 | -1.9 | 0.1 | -16.9
O=C(c1ccccn1)N1CCCn2nc(-c3ccc(Cl)cc3)cc2C1 | -1.3 | 3.8 | -6.9 | 0.2 | 19.9 | 15.3
Cc1cc(NC(=O)CCn2ccc(=O)[nH]c2=O)ccc1C(C)C | -0.1 | -0.8 | 4.4 | 0.4 | 1.5 | 3.2
CCn1c(CC(=O)Nc2ccccc2)nnc1SCC(=O)c1ccccc1 | 3.4 | 7.0 | 11.7 | 1.6 | 11.6 | 6.2
CC(=O)N1CCc2cc(S(=O)(=O)NC(Cc3ccccc3)C(=O)NCc3ccc4c(c3)OCO4)ccc21 (centres undefined) | 3.3 | 55.5* | 12.7 | 10.9 | 53.9* | 52.2*
O=C(Nc1nc(-c2ccccc2)c2ccccc2n1)c1ccc(Cl)cc1 | 8.5 | -0.1 | 0.4 | 11.0 | 28.6 | 33.5*
COCCCNC(=O)c1ccc(Cn2c(=O)c3ccccc3n(CC(=O)NC3CCCCC3)c2=O)cc1 | 2.4 | 61.8* | 0.5 | 1.3 | 45.8* | 20.3
COc1cc2oc(=O)cc(CN3CCCCC3)c2cc1OC | -2.1 | 45.4* | 3.4 | 0.4 | 2.2 | -3.5
Cc1cccc(NC(=O)c2cnc(N3CCCCC3)c3ccccc23)n1 | -7.3 | 10.3 | 36.0* | -2.7 | -24.2 | 21.3
CC(C)(C)c1ccc(/C=C/C(=O)Nc2ccc3c(c2)OCCO3)cc1 | 11.2 | -2.2 | -8.8 | 8.2 | -8.2 | 33.5*
SMILES | USP7 block | USP17 block | USP8 inh | USP10 block | USP30 inh | USP28 block
CN1[C@@H](CCC(=O)N2CCC(O)CC2)CNC(=O)[C@@H]2[C@H]1CCN2Cc1ccc(O)cc1 | -6.8 | -24.2 | 65.8* | -2.8 | 55.5* | 42.8*
O=C(/C=C/c1ccc2c(c1)OCO2)Nc1nc2c(s1)COCC2 | 4.4 | 64.9* | -0.9 | -1.1 | 22.9 | 22.2
CCC(C(=O)Nc1ccccc1F)n1c(SCc2cccc(F)c2)nc2ccncc21 (centres undefined) | 5.6 | 5.1 | 12.6 | 5.4 | -0.7 | 13.0
CC(=O)Nc1ccc(-n2cnc(C(=O)NCc3ccccc3F)c2)nc1 | 5.2 | 5.7 | 0.6 | 0.0 | 17.5 | 6.1
CC1(C)CC(NC(=O)N2CCOCC2)CC(C)(CNC(=O)N2CCOCC2)C1 (centres undefined) | 2.4 | 2.1 | -0.4 | -1.4 | 18.5 | 3.2
O=C(O)c1ccc(CN(Cc2ccccc2)S(=O)(=O)c2ccc(Cl)cc2)cc1 | 5.0 | -3.0 | -12.1 | 10.3 | 2.8 | 13.2
Cc1ccc(NC(=O)CSc2nnc(-c3cnccn3)n2Cc2ccco2)cc1F | -0.6 | 12.0 | 21.9 | -2.4 | -0.8 | 9.1
CSc1cccc(NC(=O)N2Cc3cccn3-c3ccccc32)c1 | 7.2 | -36.9 | 13.4 | -6.7 | -19.3 | 8.9
O=C(O)c1c(CNCc2ccco2)c2ccccc2n1Cc1ccccc1F | -76.7 | -13.7 | -28.8 | 2.0 | -14.3 | -3.8
CC1(C)C[C@@H](O)[C@]2(C)CC[C@]3(C)C(=CCC4[C@@]5(C)CCC(=O)[C@](C)(CO)[C@@H]5CC[C@]43C)[C@@H]2C1 (some centres undefined) | -6.2 | 28.0 | 1.1 | 4.0 | 18.0 | -2.5
Cc1ccc(S(=O)(=O)N[C@@H](C(=O)N2CCC(C(=O)N[C@@H](Cc3ccc(O)cc3)C(=O)O)CC2)C(C)C)cc1 | 1.3 | 7.2 | 12.4 | 1.5 | 23.0 | 9.1
CC1(C(=O)NCc2ccccc2)Cn2c(cc3ccccc32)C(=O)N1Cc1cccnc1 (centres undefined) | -33.7 | 12.2 | 28.8 | 5.5 | -30.8 | 7.9
Cc1cccc(CNS(=O)(=O)c2ccc3c(c2)NC(=O)CCS3)c1 | 0.0 | -0.1 | -15.3 | 3.3 | -1.0 | -0.9
O=C(CN1C(=O)NC2(CCCCC2)C1=O)Nc1ccc([N+](=O)[O-])cc1 | 5.4 | 64.6* | 16.8 | 10.9 | 28.0 | 20.0
Cc1ccc(NC(=O)c2nnc(C3CCCN3C(=O)C3CCC3)s2)cc1 (centres undefined) | -24.5 | 13.5 | -46.9 | 2.2 | 33.2* | 15.5
COc1ccc(OCC(=O)Nc2ccc(C)c(OCc3cc(=O)n4ccccc4n3)c2)cc1 | -5.2 | 50.1* | -10.8 | -5.0 | -55.5 | -12.9
Nc1cc(-c2cncnc2C2CCN(C(=O)c3ccccc3)C2)ccn1 (centres undefined) | -4.3 | -12.9 | -0.1 | -5.0 | -17.9 | -15.0
CC(=O)c1cccc(NC(=O)C(C)OC(=O)c2cc3ccccc3[nH]2)c1 (centres undefined) | 8.6 | 59.9* | 19.5 | 19.4 | 44.5* | 35.9*
COc1ccc(Cl)cc1NC(=O)Cn1c(=O)n(CCC(=O)N2CCc3ccccc3C2)c(=O)c2ccccc21 | 1.7 | 24.7 | 33.8* | 5.5 | 35.8* | 5.1

Bioassay records (PubChem)
